Only some compounds are listed: those with a hit (about 2.9% of all), similar ones and a draw of the others.
LDHA inh – qHTS assay for inhibitors of human lactate dehydrogenase; activity change, % (values are at about 110 or 230 µM); L-lactate dehydrogenase A chain (Homo sapiens), P00338; 0.15% of 480,000 active; purified LDHA, NADH/diaphorase-resazurin fluorescence; hits give low values; in the data active means activity change below about -30%; inconclusive means mostly about -25% to -30%;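 further: plate controls were DMSO wells for no effect and wells without enzyme for full effect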
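Resorufin fluorescence (ex540/em590), read at 0 and 20 min after diaphorase/resazurin addition, reports the NADH left after a 5 min room-temperature reaction of 2 nM human LDH5 with 0.06 mM NADH and 0.2 mM pyruvate.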
ClpP mod – qHTS Assay for Activators of ClpP. ATP-dependent Clp protease proteolytic subunit (Bacillus subtilis (strain 168)), P80244. purified B. subtilis ClpP, FRET peptide cleavage, 20 min. Potency, µM (series often up to 57.5 µM), for inactives: at the highest dose activity change, negative = active. 1.9% of 340,000 active. AID 651965, 2013; active means well fitted falling curve with a large enough effect; inconclusive means small, poorly fitted or top-dose-only effect; inactive means no such curve, though single readings can be large or run the other way; further: potency means the concentration at half of the fitted maximal effect; the source files actives as falling curves though it sought activators and does not explain the sign; nearly all actives have a fitted effect of over 65% in size
Target sequence (P80244 whole entry, looked up): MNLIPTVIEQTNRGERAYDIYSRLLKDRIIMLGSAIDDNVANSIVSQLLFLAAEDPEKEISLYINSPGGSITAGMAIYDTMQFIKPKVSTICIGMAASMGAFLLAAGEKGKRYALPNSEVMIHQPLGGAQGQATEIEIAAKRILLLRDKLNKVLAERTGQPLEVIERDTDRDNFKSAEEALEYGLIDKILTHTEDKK
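ClpP 10 microg/mL final, pH 8 Tris/KCl buffer with BSA, glycerol, Tween-20; compound pinned in; FRET-FV substrate; RT 20 min; Ex320/Em430; ΔFRET vs ADEP 5.8 microM, DMSO, no enzyme.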
GLP-1R inv ag – qHTS of GLP-1 Receptor Inverse Agonists (Inhibition Mode); Glucagon-like peptide 1 receptor (Homo sapiens), P43220; Potency, µM (series often up to 38.3 µM), without a hit: top-dose activity change, negative = inhibition, actives largely listed as inhibitors; 1.6% of 410,000 active; HEK293 GLP-1R CRE-luciferase, luminescence, 24 h; GLP-1R form is constitutively active; further: potency means the concentration at half of the fitted maximal effect; on the % scale 0 is the no-effect control and ±100 the full control effect; nearly all actives have a fitted effect of over 55% in size
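Inverse agonists were sought by their lowering of basal cAMP reporter luciferase output in HEK293 cells stably carrying constitutively active human GLP-1R, after 24 h compound treatment.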
HEK293 tox – qHTS of GLP-1 Receptor Inverse Agonists: Cytotox Screen | 0.13% of 410,000 active | HEK293 cAMP-luciferase reporter cells, luminescence, 24 h | Potency, µM (doses to about 38.3 µM), for inactives: top-dose activity change, negative = inhibition, hits mostly inhibitors;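 further: loss of luciferase light is scored as toxicity; potency means the concentration at half of the fitted maximal effect; on the % scale 0 is the no-effect control and ±100 the full control effect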
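MLSMR compounds, 24 hr on cells at 37 deg C/5% CO2; luminescence after luciferase reagent (12 min RT). Inhibition counted as the undesired cytotoxic outcome.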
p53 reactivation – qHTS assay for re-activators of p53 using a Luc reporter | H1299 p53-A138V BP100-luciferase reporter, luminescence, 24 h | AID 504706, 2011 | Potency, µM (doses to about 92.2 µM), inactives show at the top dose activity change, positive = activation, most hits filed as activators | 0.063% of 320,000 active; further: potency means the concentration at half of the fitted maximal effect; % of control where 0% means no effect; nearly all actives have a fitted effect of over 45% in size
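p53-null H1299 cells stably carrying temperature-sensitive p53-A138V and a BP100-luciferase reporter were pinned with compounds (4-point, 1:5 series) and held 24 hrs at 37 deg C. Luminescence was read 10 min after detection reagent.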
GLP-1R agonist – qHTS of GLP-1 Receptor Agonists. Glucagon-like peptide 1 receptor (Homo sapiens), P43220. 0.007% of 380,000 active. Potency, µM (highest dose often 45.6 µM), inactives show at the highest dose activation, usual class: activators. AID 624172, 2012. HEK293 GLP-1R CRE-luciferase, luminescence, 4-6 h; cells express a hypersensitive GLP-1R form; further: potency means the concentration at half of the fitted maximal effect; % of control where 0% means no effect
Starred values were filed as active, the others as inactive; ? = inconclusive; / = no result shown. Unless noted, the call rests on the fitted dose curve; in most records, active means well fitted curve in the direction sought with a large enough effect; inconclusive means small, poorly fitted or top-dose-only effect, or another doubt; inactive means no such curve, though single readings can be large; an effect the other way counts as inactive or inconclusive.

SMILES	LDHA inh	ClpP mod	GLP-1R inv ag	HEK293 tox	p53 reactivation	GLP-1R agonist
C[C@H]1CN([C@@H](C)CO)C(=O)Cc2cc(NC(=O)CCC(F)(F)F)ccc2O[C@H]1CN(C)Cc1ccc(-c2ccccc2)cc1	-1	-2%	4.5µM*	2%	3%	-1%
COCCCNC(=O)CS(=O)Cc1nc(-c2cccc(C)c2)oc1C (configuration not stated)	-3	-6%	9%	-2%	/	/
CC1CN(Cc2ccccc2)C(=O)N(c2ccccc2)C1=O (configuration not stated)	-4	-1%	2%	-10%	/	-3%
O=C(NCCCCCCNC(=O)OCc1ccccc1)OCc1ccccc1	-15	-1%	17%	0%	/	-1%
CCc1cccc(NC(=O)c2ccc(CNS(=O)(=O)c3ccc4c(c3)C(C)(C)C(=O)N4C)cc2)c1	0	-4%	10µM*	-18%	/	/
CCOC(=O)c1c(NC(=O)CSc2nnc(-c3cccnc3)o2)sc2c1CCC2	-5	-1%	3%	2%	3%	-9%
O=C1C(Cc2ccccc2)Nc2ncnc(N3CCCCC3)c2N1Cc1ccc(Cl)cc1 (configuration not stated)	-1	0%	13µM*	0%	-10%	4%
O=C(NCCc1ccccc1)c1coc(=O)c(Br)c1	4	/	?	5µM*	-14%	-2%
Cc1ccc(-c2noc(CN(C3CCCCC3)S(=O)(=O)c3ccc(Cl)cc3)n2)cc1	-4	1%	4%	4%	/	/
CNC(=S)N(CCc1c(C)[nH]c2ccc(C)cc12)Cc1ccco1	0	-1%	10µM*	2%	6%	12%
Cn1c(-c2cccc(Br)c2)c(-c2cn3ccccc3n2)c(=O)n(C)c1=O	0	/	/	/	/	/
CCN1C(=O)[C@H]2[C@@H](c3ccc(C(F)(F)F)cc3)N[C@]3(CCCN(Cc4ccc(Cl)cc4)C3=O)[C@H]2C1=O	-2	1%	10µM*	5%	/	-5%
Cc1nc(-c2ccc(NC(=O)c3ccco3)cc2)cs1	-5	-1%	1µM*	24%	-15%	-6%
CCCCCC(=O)N1C[C@@H](O)[C@H](n2cc(-c3ccc(F)cc3)nn2)C[C@@H]1c1ccc(C)cc1	-19	0%	?	-29%	/	-9%
Cc1ccc(S(=O)(=O)N2CCCC(C(=O)NCCc3ccc4c(c3)OCO4)C2)cc1 (configuration not stated)	-6	-2%	13µM*	15%	2%	-6%
CCC1CCCCN1c1cc(C)nc2cc(-c3cccc(C)c3)nn12 (configuration not stated)	5	28µM*	?	-27%	6%	-7%
Cc1c(Cl)cccc1NC(=O)N1CCC(CN2CCOCC2)CC1	2	2%	8%	1%	/	/
CCC(NC(=O)C1CCN(C(=O)/C=C/c2ccccc2)CC1)C12CC3CC(CC(C3)C1)C2 (configuration not stated)	6	/	/	/	/	/
Cc1c(CC(=O)O)c(=O)oc2cc3occ(-c4ccc(F)cc4)c3cc12	-42*	1%	5%	0%	14%	4%
Cc1ccc(S(=O)(=O)C(C#N)c2nc3ccccc3nc2N2CCN(C)CC2)cc1 (configuration not stated)	5	-2%	?	165%	-1%	-1%
CCc1cccc(C)c1NC(=O)c1ccc2c(c1)CCN2S(=O)(=O)c1ccc(Cl)cc1	0	0%	-25%	4%	/	/
COc1ccc(/C=C2/CCC(CN3CCOCC3)C2=O)cc1 (configuration not stated)	-2	-2%	5.6µM*	5µM*	/	-17%
CCN(CCCNC(=O)CN1N=C(c2ccc(C)cc2)CCC1=O)c1ccccc1	6	0%	-23%	3%	/	/

Screening data: PubChem, National Center for Advancing Translational Sciences (NCATS)
